# EPAC1 ag val: Validation qHTS for agonist of cAMP-regulated guanine nucleotide exchange factor 3 (EPAC1); AID 1645883, 2021; EPAC1 Rap1b BODIPY-GDP exchange, fluorescence; Rap guanine nucleotide exchange factor 3 (Homo sapiens), O95398; 16,000 compounds, 1% hits; Potency, µM, for inactives: max response, positive = active, actives largely listed as activators; note: nearly all actives have a fitted effect of over 70% in size
# EPAC2 antag: Validation qHTS for antagonist of cAMP-regulated guanine nucleotide exchange factor 4 (EPAC2); 16,000 compounds, 1.7% hits; EPAC2 Rap1B BODIPY-GDP exchange, fluorescence; Potency, µM (titrated, usually from 112 µM), without a hit: at the top dose activity, negative = inhibition, usual class: inhibitors;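 note: 100% = activation by cAMP agonist control; nearly all actives have a fitted effect of over 40% in size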
# Target sequence (Q8WZA2 whole entry, looked up): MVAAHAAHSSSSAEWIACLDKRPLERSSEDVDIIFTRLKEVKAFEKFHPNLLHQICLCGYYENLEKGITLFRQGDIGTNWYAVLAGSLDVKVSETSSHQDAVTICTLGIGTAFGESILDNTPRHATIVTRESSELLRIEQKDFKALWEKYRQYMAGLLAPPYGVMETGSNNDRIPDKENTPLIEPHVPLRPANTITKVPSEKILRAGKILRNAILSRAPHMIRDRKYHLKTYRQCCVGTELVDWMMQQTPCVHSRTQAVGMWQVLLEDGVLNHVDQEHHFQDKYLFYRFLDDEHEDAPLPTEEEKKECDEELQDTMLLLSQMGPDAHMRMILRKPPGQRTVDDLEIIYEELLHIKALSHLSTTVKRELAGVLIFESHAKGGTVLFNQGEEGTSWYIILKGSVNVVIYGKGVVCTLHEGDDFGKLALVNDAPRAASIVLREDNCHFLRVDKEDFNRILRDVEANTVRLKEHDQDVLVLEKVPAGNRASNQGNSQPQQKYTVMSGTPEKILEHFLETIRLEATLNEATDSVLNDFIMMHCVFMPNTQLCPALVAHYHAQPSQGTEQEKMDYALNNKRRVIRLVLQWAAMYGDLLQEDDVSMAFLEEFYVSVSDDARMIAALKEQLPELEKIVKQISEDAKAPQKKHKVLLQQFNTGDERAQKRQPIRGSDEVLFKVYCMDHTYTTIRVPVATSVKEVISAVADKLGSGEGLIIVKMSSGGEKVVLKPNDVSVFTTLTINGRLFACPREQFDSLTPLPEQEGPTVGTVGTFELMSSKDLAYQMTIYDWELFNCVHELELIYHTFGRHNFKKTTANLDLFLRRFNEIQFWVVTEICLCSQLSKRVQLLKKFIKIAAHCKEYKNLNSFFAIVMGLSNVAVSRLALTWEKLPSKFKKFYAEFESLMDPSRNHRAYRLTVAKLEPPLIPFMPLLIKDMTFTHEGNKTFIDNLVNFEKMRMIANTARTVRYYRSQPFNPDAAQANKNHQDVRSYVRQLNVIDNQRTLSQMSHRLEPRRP
#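 Normalized against a 6.5 mM cAMP agonist control, compounds were tested on 100 nM EPAC2 exchanging Rap1B-bound BODIPY-GDP (250 nM) for 50 uM GDP. Fluorescence drop (ex 480, em 540 nm) was tracked at room temperature over 30 min at 5-min intervals.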
# * marks the source's active call; other numbers are inactive results; i = inactive; u = inconclusive; ! = repeats disagree; [ ] = dose if it differs, or a comment. Hits are enriched below; roughly 3.1% of the tested compounds scored in any of these assays. Calls come from the whole dose curve; as a rule, active = well fitted curve in the direction sought with a large enough effect; inconclusive = small, poorly fitted or top-dose-only effect, or another doubt; inactive = no such curve, though single readings can be large; an effect the other way counts as inactive or inconclusive. Unless noted, % is set by controls: 0 for no effect and ±100 for the full control effect; potency is the fitted concentration of half-maximal effect.
SMILES,EPAC1 ag val,EPAC2 antag
O=S1(=O)CCO[C@H]2Cc3ccccc3[C@H]2N1Cc1cccc(C(F)(F)F)c1,-84%,28µM*
Cc1cc2nc3c(=O)[nH]c(=O)nc-3n(C[C@H](O)[C@H](O)[C@H](O)COP(=O)(O)OP(=O)(O)OC[C@H]3O[C@@H](n4cnc5c(N)ncnc54)[C@H](O)[C@@H]3O)c2cc1C,112µM*,i
CN1CCN(c2ncc3nc(-c4cn(C)c5ccccc45)c(=O)n(CCc4ccccc4)c3n2)CC1,-7%,-25%
FC(F)OC(Cl)C(F)(F)F (stereo not drawn),35µM*,i
COc1ccccc1C1CN(Cc2cccc(O)c2)Cc2ccccc2O1 (stereo not drawn),1%,u
COCCn1c(=O)c(-c2cccs2)nc2cnc(OC)nc21,-37%,-4%
COc1cc(OC)c(C(C)=O)c(O)c1C,-17%,-9%
Cc1c(CC(C)(C)C(=O)O)n(Cc2ccc(Cl)cc2)c2ccc(F)cc12,-9%,45µM*
COCC(=O)N1CCC2(CCN(Cc3cc(C(F)(F)F)cc(C(F)(F)F)c3)CC2)CC1,-65%,-25%
CCOC(=O)CCC(=O)O[C@H]1[C@H](O[C@@H]2[C@@H](C)[C@H](O[C@H]3C[C@@](C)(OC)[C@@H](O)[C@H](C)O3)[C@@H](C)C(=O)O[C@H](CC)[C@@](C)(O)[C@H](O)[C@@H](C)C(=O)[C@H](C)C[C@@]2(C)O)O[C@H](C)C[C@@H]1N(C)C,-3%,-14%
Nc1nc2c(nc(Br)n2[C@@H]2O[C@H]3COP(=O)(O)O[C@H]3[C@@H]2O)c(=O)[nH]1,21%,-30%
C/C=C(/CC[C@@H](C)[C@H]1CC[C@H]2C3=CC[C@H]4[C@H](C)[C@@H](O)CC[C@]4(C)[C@H]3CC[C@]12C)C(C)C,-54%,20%
Cc1cc(-c2ccc(N=Nc3ccc4c(S(=O)(=O)O)cc(S(=O)(=O)O)c(N)c4c3O)c(C)c2)ccc1N=Nc1ccc2c(S(=O)(=O)O)cc(S(=O)(=O)O)c(N)c2c1O,-10%,32µM*!
COCCn1c(=O)c(-c2ccc(OC)cc2)nc2cnc(Nc3cccc(OC)c3)nc21,112µM*,u
COc1cccc(C(=O)NCc2nc(-c3cccc(NC(=O)c4ccoc4C)c3)oc2C)c1,16%,u
CCCCC[C@H](O)CC(=O)CCc1ccc(O)c(OC)c1,-9%,-28%[151 µM]
Cc1sc(N)c(C(=O)c2cccc(C(F)(F)F)c2)c1C,-44%,56µM*
CCC(=O)OC(OP(=O)(CCCCc1ccccc1)CC(=O)N1C[C@H](C2CCCCC2)C[C@H]1C(=O)O)C(C)C (stereo partly drawn),-36%,-26%
Cc1oc(-c2ccccc2NC(=O)C2CCC2)nc1CNC(=O)c1cccc(C(F)(F)F)c1,13%,-36%
Cc1ccc2[nH]c3c(c2c1)CN(C(=O)CC1(c2ccccc2)CC(=O)N(Cc2cccnc2)C1=O)CC3 (stereo not drawn),7%,u
COC(=O)Nc1nc2ccc(C(=O)c3cccs3)cc2[nH]1,-3%,79µM*!
COC(=O)[C@@H]1C2CC3c4[nH]c5cc(OC)ccc5c4CCN3CC2C[C@H](OC(=O)c2cc(OC)c(OC)c(OC)c2)C1OC (stereo partly drawn),100µM*,-21%
CCC(=O)c1ccc(O)cc1,-12%,16%
Cc1cc(N(C)C)c(C)cc1/C=C/c1ccnc2ccccc12,112µM*,251%
Nc1ccc(O)cc1,8%,u
SMILES,EPAC1 ag val,EPAC2 antag
Oc1c(Cl)cc(Cl)cc1Sc1cc(Cl)cc(Cl)c1O,-9%,56µM*
Cc1cnc(C)c(-c2ccc(F)c3c2OC(CNC(=O)/C=C/c2cccs2)C3)n1 (stereo not drawn),-23%,-17%
O=C(NCC1Cc2cccc(-c3cnccn3)c2O1)c1ccc2c(c1)OCCO2 (stereo not drawn),19%,-27%
COc1ccc(C(=O)N2CCC3(CCN(Cc4cc(C(F)(F)F)cc(C(F)(F)F)c4)CC3)CC2)cc1,-80%,28µM*
COc1ccccc1N1CCN(c2nc(CNC(=O)c3sc(C)nc3C)nc3ccccc23)CC1,-5%,-8%
CO/N=C(\C(=O)N[C@@H]1C(=O)N2C(C(=O)[O-])=C(C[n+]3ccc(N)n3CCO)CS[C@H]12)c1csc(N)n1,1%,15%
CC[C@H](C)[C@H]1O[C@]2(CC[C@@H]1C)C[C@@H]1C[C@@H](C/C=C(\C)[C@@H](O[C@H]3C[C@H](OC)[C@@H](O[C@H]4C[C@H](OC)[C@@H](O)[C@H](C)O4)[C@H](C)O3)[C@@H](C)/C=C/C=C3\CO[C@@H]4[C@H](O)C(C)=C[C@@H](C(=O)O1)[C@]34O)O2,-58%,-16%
CC(=O)c1ccc(F)c(-c2cc(C)cc3c2OC(CNC(=O)c2cnc4ccccn4c2=O)C3)c1 (stereo not drawn),11%,u
CCCCC(=O)OCC(=O)[C@]1(O)Cc2c(O)c3c(c(O)c2[C@@H](O[C@H]2C[C@H](NC(=O)C(F)(F)F)[C@H](O)[C@H](C)O2)C1)C(=O)c1c(OC)cccc1C3=O,-8%,-4%
COc1cc(C)c(/C=C/C(C)=C/C=C/C(C)=C/C(=O)O)c(C)c1C,-8%,25µM*!
Cc1[nH]c2ccccc2c1/C=C/c1ccnc2ccccc12,u,-5%
COc1cccc(OC)c1OCCNC[C@@H]1COc2ccccc2O1,-16%,-28%
CO[C@@H]1[C@@H](O[C@@H]2O[C@H](C)[C@@H](O[C@H]3C[C@@](C)(O)[C@@H](OC(=O)CC(C)C)[C@H](C)O3)[C@H](N(C)C)[C@H]2O)[C@@H](CC=O)C[C@@H](C)C(=O)/C=C/C2OC2C[C@@H](C)OC(=O)C[C@H]1OC(C)=O (stereo partly drawn),-17%,1%
CCCCC/C=C\CCC(=O)N[C@H]1[C@H](Oc2c3cc4cc2Oc2ccc(cc2Cl)[C@@H](O[C@@H]2O[C@H](CO)[C@@H](O)[C@H](O)[C@H]2NC(C)=O)[C@@H]2NC(=O)[C@H](NC(=O)[C@@H]4NC(=O)[C@H]4NC(=O)[C@@H](Cc5ccc(c(Cl)c5)O3)NC(=O)[C@H](N)c3ccc(O)c(c3)Oc3cc(O)cc4c3)c3ccc(O)c(c3)-c3c(O[C@H]4O[C@H](CO)[C@@H](O)[C@H](O)[C@@H]4O)cc(O)cc3[C@@H](C(=O)O)NC2=O)O[C@H](CO)[C@@H](O)[C@@H]1O,-122%,35%
COc1ccc(-c2nc3cnc(N4CCNCC4)nc3n(Cc3cccc(OC)c3)c2=O)cc1,u,-98%
Cc1cc(-c2ccnc(-n3ncc(C(=O)NCC4COCCO4)c3C)n2)c(C)s1 (stereo not drawn),-10%,-9%
CC[C@H]1OC(=O)[C@H](C)[C@@H](O[C@H]2C[C@@](C)(OC)[C@@H](O)[C@H](C)O2)[C@H](C)[C@@H](O[C@@H]2O[C@H](C)C[C@H](N(C)C)[C@H]2O)[C@](C)(O)C[C@@H](C)[C@@H]2N[C@@H](COCCOC)O[C@@H]([C@H]2C)[C@]1(C)O,-30%,15%
CCOC(=O)Oc1c(OC)cc(C(=O)O[C@@H]2C[C@@H]3CN4CCc5c([nH]c6cc(OC)ccc56)[C@H]4C[C@@H]3[C@H](C(=O)OC)[C@H]2OC)cc1OC,32µM*!,-17%[29.6 µM]
N#CCCn1c(=O)c(-c2cccs2)nc2cnc(N3CCOCC3)nc21,63µM*,29%
O=C(c1csnn1)N1CCC2(CC1)CN(c1cccc(-c3ccccc3)c1)C2,100µM*,u
Nc1cc(N)cc(N)c1,10%,56µM*
COc1ccc(C(Cl)=C(c2ccc(OC)cc2)c2ccc(OC)cc2)cc1,u,3.2µM*!
O=C1NC(=O)/C(=C/c2ccc(-c3ccc(F)cc3O)o2)S1,-14%,7.9µM*
CC(C)(C)CC(=O)OCC(=O)[C@@]12OC(C)(C)O[C@@H]1C[C@H]1[C@@H]3CCC4=CC(=O)C=C[C@]4(C)[C@@]3(F)[C@@H](O)C[C@@]12C,18%,1%
Cc1cccc2c(Nc3ccc4c(c3)OCO4)nc(CN3CCC(N4CCCCC4)CC3)nc12,6%,-21%
SMILES,EPAC1 ag val,EPAC2 antag
OCCN(CCO)c1nc(N2CCCCC2)c2nc(N(CCO)CCO)nc(N3CCCCC3)c2n1,35µM*!,u
C/C1=C2N=C(/C=C3N=C(/C(C)=C4\[N-][C@@](C)([C@@H]5N=C1[C@](C)(CCC(=O)NCC(C)OP(=O)(O)O[C@H]1[C@@H](O)[C@@H](n6cnc7cc(C)c(C)cc76)O[C@@H]1CO)[C@H]5CC(N)=O)[C@@](C)(CC(N)=O)[C@@H]4CCC(N)=O)[C@@](C)(CC(N)=O)[C@@H]\3CCC(N)=O)C(C)(C)[C@@H]/2CCC(N)=O.CC(=O)O.[Co] (stereo partly drawn),-44%,79µM*
CC(=O)N[C@@H](CC(=O)N[C@@H](CCC(=O)O)C(=O)O)C(=O)O,-14%,-7%
CC#CCC(C)[C@H](O)/C=C/[C@@H]1[C@H]2c3cccc(CCCC(=O)O)c3O[C@H]2C[C@H]1O (stereo partly drawn),15%,-16%
Cc1ccc2c(/C=C/c3c[nH]c4ccccc34)ccnc2c1C,100µM*,-13%
O=C1CC(c2ccc(O)cc2)Oc2ccccc21 (stereo not drawn),-12%,u
COc1ccccc1N1CCN(c2nc(CNC(=O)c3ccc4c(c3)OCO4)nc3ccccc23)CC1,10%,u
COc1ccc(Nc2ncc3nc(-c4cccs4)c(=O)n(Cc4cccc(OC)c4)c3n2)cc1,u,12%
CCCCCCCCCCCCCC[N+](C)(C)Cc1ccccc1,-36%,8%
O=S(=O)(O)Oc1ccc(C(c2ccc(OS(=O)(=O)O)cc2)c2ccccn2)cc1,22%,-11%
